Measured values taken from PubChem BioAssay AID1942 (Johns Hopkins Ion Channel Center, 2009).
The campaign covered roughly 2,400 compounds. About 580 (24%) were called active. A selection follows. Unmarked numbers belong to inactive results.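 The calls were made as follows: active = activity change at or above the mean plus 3 SD of buffer wells without dofetilide, per plate; inactive = the rest.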

The compounds below were run against Potassium voltage-gated channel subfamily KQT member 2 (Rattus norvegicus) (UniProt O88943) (assay: KCNQ2 potentiation in CHO cells – cell-based, FluxOR thallium flux, counter-screen for hERG block protector project, confirmation (AID 1942;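 also: normalized value minus buffer-control mean plus three SD of buffer wells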)). Conditions: FluxOR thallium flux fluorescence, at 10 µM, active compounds read high.
Potassium voltage-gated channel subfamily KQT member 2 (Rattus norvegicus), sequence (O88943 whole entry, looked up): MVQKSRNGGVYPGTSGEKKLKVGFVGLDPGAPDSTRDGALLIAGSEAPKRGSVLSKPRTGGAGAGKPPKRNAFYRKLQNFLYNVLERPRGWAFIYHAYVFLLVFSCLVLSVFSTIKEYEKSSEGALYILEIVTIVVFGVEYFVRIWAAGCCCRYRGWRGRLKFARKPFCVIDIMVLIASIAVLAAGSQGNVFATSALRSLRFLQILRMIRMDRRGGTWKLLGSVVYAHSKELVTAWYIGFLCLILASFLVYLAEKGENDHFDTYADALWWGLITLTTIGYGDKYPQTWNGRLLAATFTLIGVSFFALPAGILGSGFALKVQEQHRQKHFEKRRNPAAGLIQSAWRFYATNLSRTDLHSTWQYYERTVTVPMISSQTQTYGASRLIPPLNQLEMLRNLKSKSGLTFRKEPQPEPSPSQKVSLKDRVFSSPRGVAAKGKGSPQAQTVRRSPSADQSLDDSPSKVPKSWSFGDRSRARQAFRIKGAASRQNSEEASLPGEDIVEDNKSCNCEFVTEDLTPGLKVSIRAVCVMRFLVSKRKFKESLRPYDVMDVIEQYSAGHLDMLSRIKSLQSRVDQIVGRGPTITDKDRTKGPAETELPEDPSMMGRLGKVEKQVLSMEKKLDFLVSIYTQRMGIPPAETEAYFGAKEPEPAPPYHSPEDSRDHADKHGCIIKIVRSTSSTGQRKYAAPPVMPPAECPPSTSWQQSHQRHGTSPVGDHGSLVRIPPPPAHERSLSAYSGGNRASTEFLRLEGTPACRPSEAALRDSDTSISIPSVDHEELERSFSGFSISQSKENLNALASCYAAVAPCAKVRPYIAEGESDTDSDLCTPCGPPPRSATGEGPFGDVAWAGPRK

Row | SMILES | activity change, less the hit threshold
1 | O=C(CC1NC(=O)NC1=O)Nc1ccccc1 (stereo not drawn) | -21.4%
2 | COc1ccccc1NC(=O)C(=O)NNC(=O)c1ccco1 | 24.1% (active)
3 | CCO/C=C1\N=C(c2ccc(F)cc2)OC1=O | -13.2%
4 | Cc1ccc(/C(O)=C2\C(=O)C(=O)N(Cc3cccnc3)C2c2ccccc2[N+](=O)[O-])cc1 (stereo not drawn) | -16%
5 | N#C/C(=C\c1ccc(-c2ccccc2Cl)o1)C(=O)Nc1nc2ccccc2s1 | -10.9%
6 | CCC(=O)Nc1cc(=O)[nH]c2ncnn12 | -13.1%
7 | CCn1c(=S)[nH]c2c(c1=O)C(C)(C)Cc1ccccc1-2 | 35.3% (active)
8 | O=c1c2ccccc2nc(-c2ccc(Cl)c(Cl)c2)n1O | 68.4% (active)
9 | CCc1ccc2nc(NC(=O)c3cc(C)on3)sc2c1 | -6.5%
10 | O=C(Nc1ccc(Cl)c(-c2nc3ccccc3[nH]2)c1)c1cccnc1 | -40.7%
11 | Cc1c(C(=O)NC(=S)NCc2cccnc2)oc2ccccc12 | -18.2%
12 | CCc1ccc(NC(=O)C(=O)NNC(=O)COc2cccc(OC)c2)cc1 | 14.3% (active)
13 | C/C(=N/NC(=O)c1ccncc1)c1ccc2c(c1)OCO2 | -22.1%
14 | COC(=O)C(C)Sc1nnc(Cc2cc(=O)[nH]c(=O)[nH]2)n1-c1cccc(OC)c1 (stereo not drawn) | -15.6%
15 | CCOC(=O)c1c(NC(=S)NC)sc2c1CCCC2 | 13% (active)
16 | CC(=O)C1C(=O)c2c(cccc2[N+](=O)[O-])C1=Nc1ccccc1C (stereo not drawn) | -21.7%
17 | CC1CCN(c2ccccc2NC(=S)NC(=O)c2ccco2)CC1 | -14.3%
18 | Brc1ccc(-c2noc(CCc3ccccc3)n2)cc1 | -24.9%
19 | CCN1C(=O)C2(/C(=C(\O)c3ccc4c(c3)OCCO4)C(=O)C(=O)N2CCCOC)c2ccccc21 (stereo not drawn) | -12.7%
20 | CC1CC(OCC(O)C[N+]2(C)CCOCC2)CC(C)(C)C1 (stereo not drawn) | -21.6%
21 | CCn1ccnc1CN1CCCC(CO)(Cc2cccc(OC)c2)C1 (stereo not drawn) | -24.6%
22 | COc1ccc(NC(=S)NC(=O)c2csnn2)cc1 | 52.2% (active)
23 | Cc1sc2ncnc(SCC(=O)c3ccc(O)cc3O)c2c1C | 2.9% (active)
24 | O=C(NC(=S)NCCC1=CCCCC1)c1ccco1 | 42.7% (active)

Row | SMILES | activity change, less the hit threshold
25 | Cc1ccc(C(=O)NNc2cc(N3CCCC3)nc(N3CCCC3)n2)cc1 | 16.1% (active)
26 | COCCNC(=O)C(=O)N/N=C/c1ccc(C(=O)OC)cc1 | -24.8%
27 | CC(C)(C)C1(O)CC(C(F)(F)F)=NN1C(=O)Cc1ccc([N+](=O)[O-])cc1 (stereo not drawn) | -20.8%
28 | Cc1cccc(/C=N/n2c(COc3ccccc3)n[nH]c2=S)c1 | -13.8%
29 | CC(NC(=O)c1ccc(F)cc1)c1ccc2c(c1)CCCC2 (stereo not drawn) | 26.1% (active)
30 | O=c1cc(-c2ccccc2)nc2c(-c3ccccc3)c(C(F)(F)F)[nH]n12 | 59.6% (active)
31 | CC1(OC(=O)C2CCCC2)C(=O)C=C2C=C(c3ccc(C#N)cc3)OC=C2C1=O (stereo not drawn) | -18.1%
32 | Clc1cccc(-c2ccc(C=Nc3ccc(N4CCOCC4)cc3)o2)c1Cl | -8.8%
33 | CCOc1ccc2nc(/N=C/c3c(C)[nH]n(-c4ccc(C)cc4)c3=O)sc2c1 | 102% (active)
34 | Cc1cc(Cl)ccc1OC(C)C(=O)NCCc1ccc2c(c1)OCCO2 (stereo not drawn) | -30.8%
35 | Cc1ccc(C(=O)Nc2nc(=O)n(C)s2)cc1 | -12%
36 | Cc1ccc(NC(=O)c2ccc3c(c2)OCO3)cc1Cl | -14.7%
37 | Cc1ccccc1OC(=O)n1c(=S)oc2cc(Cl)ccc21 | 9.7% (active)
38 | O=C(Cn1c(=O)c2cccn2c2ccccc21)NCCc1ccc(Cl)cc1 | -34.9%
39 | Cc1ccc(C)c(OCc2cc(C(=O)N3CCNC(=O)C3)no2)c1 | -16%
40 | O=C(COc1ccc2ccccc2c1)Nc1ccc(Br)cc1C(=O)O | -9%
41 | Cc1cccc(NC(=S)N/N=C2/CCCCc3ccccc32)c1 | -20.4%
42 | C=CCN(c1ccc(C(=O)NC(C)C)cc1)S(C)(=O)=O | -16.8%
43 | CNC(=O)c1c(O)c2cccc3c2n(c1=O)CC3 | -22.2%
44 | CCOC(=O)C1=C(C)NC(=O)NC1c1cccc(OC)c1OCc1ccccc1Cl (stereo not drawn) | -15.6%
45 | CNc1nc(N)nc(OC(C(F)(F)F)C(F)(F)F)n1 | -11%
46 | O=C(NCc1ccccc1)C(=O)Nc1nc(C23CC4CC(CC(C4)C2)C3)cs1 | -21.1%
47 | S=C(NCCc1ccccc1)NCCN1CCOCC1 | -16.4%
48 | Cc1ccc(NS(=O)(=O)c2ccc(NC(=O)c3ccccc3C(=O)O)cc2)cc1C | -17%
